Test results: the supplement of paper PMC3334620
Whole data set: some 33,000 sequences, median “E-score (-0.5 to 0.5)” near -0.0059, cut for the highest 2% near 0.26. What follows is part of a selection rich in the highest values, with near analogues and random picks from the rest.

Target: T1, Cin5 (UniProt P40917)
T1 sequence: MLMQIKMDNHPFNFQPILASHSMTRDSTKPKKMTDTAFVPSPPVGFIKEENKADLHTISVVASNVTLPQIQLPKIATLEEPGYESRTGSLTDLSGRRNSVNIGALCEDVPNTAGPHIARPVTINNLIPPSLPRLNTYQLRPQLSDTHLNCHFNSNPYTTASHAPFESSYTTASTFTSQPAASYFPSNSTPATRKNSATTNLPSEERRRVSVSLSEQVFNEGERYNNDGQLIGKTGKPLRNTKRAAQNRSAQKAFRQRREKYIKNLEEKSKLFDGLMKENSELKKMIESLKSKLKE
Assay: PBM E-score (8-mer binding enrichment) (E-score (-0.5 to 0.5)); higher = stronger / more preferred TF binding
Settings: protein concentration: 100 nM; construct: GST-full length
Protocol: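 Universal 'all 10-mer' protein binding microarrays (Agilent AMADID 015681) probed with GST-tagged S. cerevisiae TFs (full-length or DBD) made by in vitro transcription/translation (PURExpress), about 100-200 nM. Bound TF was detected with fluorescent anti-GST. Each ungapped 8-mer (which stands for itself and its reverse complement) is scored by the PBM enrichment score (E-score), a modified Wilcoxon-Mann-Whitney statistic from -0.5 to +0.5, computed with the Universal PBM Analysis Suite. Scale: above 0.35 generally sequence-specific binding.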

Sequence	PBM E-score
AACAAAAT	0.269
AAATCCAA	0.117
ATTAACTC	0.17
CCGTAAGC	0.332
AATCCTAA	0.0229
CCCAGTAA	0.0641
CTATCTCA	-0.00021
CACGTCGC	-0.119
CAGCCGCC	-0.0669
AAACATAG	-0.0763
GTAAGCTA	0.36
GTAAATCA	0.284
AGCTGATA	0.0998
AATCATCA	0.229
TGAGACCA	-0.078
GTAATCAA	0.392
GGAGCTAC	-0.236
CCCGCGCG	0.138
GGGCAGGA	-0.00266
CGTGTTGC	-0.119
AGCTGTAG	0.139
GGGGAAAC	-0.0321
CTTACAAA	0.192

Sequence	PBM E-score
AATAATTC	0.261
ACGGAAAC	-0.00025
CTAAATCA	0.00062
CTTGCTTA	0.229
GGCCAGAC	-0.24
CTCAGGGA	-0.0496
ACTACCCG	-0.0362
ATTTACGC	0.0814
AATAATAG	0.198
AGCCAAAA	0.0959
CCAATAGA	-0.01
ATTGCGTC	0.128
AGTTTCGC	0.0693
AGGTGAAT	0.099
AATATTTA	0.217
CTAACTAA	0.15
TACTCCTA	0.066
AGTGATTC	-0.0118
GGTAAGGA	-0.153
ATCTCGCG	0.266
AAGCTTGC	-0.0817
CACCCCCC	-0.498
CCTTATCA	0.0994

Sequence	PBM E-score
GTATTAAC	0.00428
AATTCTCA	0.0439
CTGCTTCC	-0.178
CAAGACCA	-0.0752
AAATAATT	0.301
AGGGCCCC	-0.322
ACCTAAGC	0.327
ATATATGG	0.24
ATGAATGG	0.301
ACGTAAGA	0.347
GCAATCGA	0.0191
CACGGAGG	-0.173
AATGCGGG	0.273
ATGACATC	0.248
ATGATGAA	0.258
CTGGCTCA	0.0435
GCAGGAGC	-0.285
CTATTAAC	0.115
AGGATCCA	-0.0524
ATATAAGA	0.301
ATCTTACG	0.164
ATAATTAT	0.341
AGTTTCTG	0.0528

Sequence	PBM E-score
CCGCTTAA	0.103
AGCTACCT	-0.0535
GATGATTA	0.23
ATCTAATA	0.19
AATCATAG	0.291
CATAGCAA	0.111
CATTTCGC	0.111
CCCCGGGC	-0.282
ATTGTGAC	0.0953
TTAATCAA	0.166
GCTAATCA	0.212
CAATCATA	0.201
AAAAGCTT	-0.127
GTAACGTA	0.129
TCTAGAGA	-0.228
AGTGCCGC	-0.124
CTCGATTA	0.264
GTTACTAA	0.168
CGTACATA	0.191
TGGTAACA	-0.0163
TAATACAA	0.232
GTATATAC	0.104
CCTCACGC	0.0561

Sequence	PBM E-score
AGTATTCC	0.225
AATCAAAT	0.176
ACTTATCA	0.0834
ACTAATAG	0.277
CTAGCCGC	0.0223
ATTGATTC	0.128
CCTAATAA	0.0783
CGTCCTCC	-0.139
ATTCCGCC	0.215
AAACATAC	0.0238
AGCTTACG	0.337
AGCAATTC	0.0771
AACTCGGC	0.121
ACTTTTCT	0.0353
ATTATGCC	0.15
ATCCCGCG	0.258
CTCTGGAC	0.0765
CGAAGTAG	0.00111
GTGACATA	0.303
CAAATGGA	-0.0888
ATTACGTG	0.423
